# Most compounds without a hit are left out; they make up all but 19% or so of the library.
# Pf growth 96h = P. falciparum growth inhibition at 96 hours; P. falciparum luciferase reporter growth, 96 h; Potency, µM (titrated, usually from 28.7 µM), inactives show at the top dose activity change, negative = inhibition, actives largely listed as inhibitors; 320,000 compounds, 6.9% hits; AID 504834; also: potency is read from the fitted curve at half-maximal effect; % is scaled to controls: 0 for no effect and ±100 for the full control effect
#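 P. falciparum expressing integrated firefly luciferase grown in erythrocytes (2% hematocrit, 0.05% parasitemia final) with compounds for 96 hours at 37 C, 5% CO2. Growth inhibition read as loss of luminescence after adding luciferase detection reagent.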
# Pf growth 48h = P. falciparum growth inhibition at 48 hours (one generation) | AID 504832 | Potency, µM (series often up to 28.7 µM), without a hit: at the top dose activity change, negative = inhibition, usual class: inhibitors | 310,000 compounds, 5.9% hits | P. falciparum luciferase growth in erythrocytes, 48 h; also: potency is read from the fitted curve at half-maximal effect; % is scaled to controls: 0 for no effect and ±100 for the full control effect
#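 Here the parasites carry a stable luciferase gene and grow inside erythrocytes in Albumax-based RPMI medium with compound for one erythrocytic cycle. Activity is scored as loss of luminescent signal.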
# SARS PLpro yeast = inhibitors of SARS-CoV papain-like protease in yeast; AID 485353; Potency, µM (top dose mostly 32.9 µM), without a hit: top-dose activity, positive = growth rescue, most hits filed as activators; S. cerevisiae expressing SARS-CoV PLpro, growth rescue; 330,000 compounds, 0.19% hits; calls by dose curve; also: potency is read from the fitted curve at half-maximal effect; 0% is about no effect; nearly all actives have a fitted effect of over 55% in size
# Shiga inhibitor = inhibitors of Shiga toxin in Vero cells. Vero cells, Shiga toxin protein synthesis inhibition reporter. inhibition, % at 38.7 µM. 290,000 compounds, 9.2% hits. AID 2315; in the data active = inhibition mostly above about 28%, no sharp cut-off; inactive = mostly below about 43%; also: 0% is about no effect
# AMA1 RON2 block = AMA1-RON2 (P. falciparum) interaction inhibition; 360,000 compounds, 0.2% hits; Potency, µM (doses to about 58.2 µM), for inactives: at the top dose activity change, negative = inhibition, usual class: inhibitors; AID 720542; AlphaScreen AMA1-biotinylated RON2 peptide binding;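 also: potency is read from the fitted curve at half-maximal effect; 0% = vehicle wells and -100% = peptide control; nearly all actives have a fitted effect of over 45% in size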
#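 AMA1 (3D7) with his tag at 25 nM final met compounds first, then biotinylated RON2 peptide at 25 nM; detection used donor plus acceptor beads, 10 µg/mL apiece, read by AlphaScreen after 30 min at room temperature.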
# Cycloheximide cs = affects cycloheximide protein synthesis inhibition readout, counter-screen; cell reporter, cycloheximide protein synthesis inhibition counterscreen; max response, %; 300,000 compounds, 12% hits; in the data active = max response mostly above about 13%, no sharp cut-off; inactive = mostly below about 14%; also: read at 38.3 µM for the half of the compounds with a filed dose; 0% is about no effect
# Starred values were filed as active, the others as inactive; i = inactive; ? = inconclusive; . = no result given; [ ] = remark or other dose. Unless noted, calls follow the shape of the dose curve; as a rule, active = well fitted curve in the direction sought with a large enough effect; inconclusive = small, poorly fitted or top-dose-only effect, or another doubt; inactive = no such curve, though single readings can be large; an effect the other way counts as inactive or inconclusive.
SMILES,Pf growth 96h,Pf growth 48h,SARS PLpro yeast,Shiga inhibitor,AMA1 RON2 block,Cycloheximide cs
Cn1c(-c2ccc(Br)o2)nc2cc(Br)ccc21,298.2%,322.1%,-1.8%,103.7*,-14.8%,51.8*
Cn1c(CCNC(=O)c2ccccc2)nc2cc(NC(=O)c3ccco3)ccc21,.,39.7%,5.7%,82.3,13.2%,18.0
Cc1ccc(OCCSc2nc3ccccc3n2CC(=O)O)cc1C,11.7µM*,7.5%,2.9%,-2.1,1.5%,-1.2
CN(CCc1cnn(C)c1)C(=O)CCc1nnc(CCCc2ccccc2)o1,?,-3.7%,-1.0%,35.6*,12.8%,17.2*
CC(C)c1ccc(/C=C/C(=O)N2CCOCC2)cc1,-26.3%,72.1%,-5.5%,28.5*,2.5%,43.0*
FC(F)(F)c1ccc2c(c1)nc1n2CCCC1,35.2%,?,-46.6%,13.2,16.4%,21.5*
O=C(O)c1ccc2c(c1)SC1=NS(=O)(=O)CCN12,-1.8%,20.3%,0.0%,7.4,-9.2%,-0.8
COc1ccccc1N1CCN(/N=C/c2c(C)nn(-c3ccccc3)c2C)CC1,?,?,-2.7%,7.9,?,3.0
CC(C)(C)c1ccc(NC(=O)CSc2n[nH]c(=O)n2-c2cccnc2)cc1,2.2%,-4.2%,-0.3%,-6.0,-4.0%,-1.5
CCCCSc1cc(C)nc(N)n1,5.7%,74.0%,1.7%,54.3*,-9.5%,31.2*
Cn1c(=O)c(C(=O)COC(=O)c2cc(C3CC3)nc3ccccc23)c(N)n(Cc2ccccc2)c1=O,9.28µM*,?,-9.3%,-11.8,10.1%,-4.0
N=C1S/C(=C\c2ccco2)C(=O)N1c1ccc2c(c1)OCO2,?,?,-1.4%,74.1*,-22.4%,32.6*
CC(=O)Oc1ccc2occ(C(=O)c3ccccc3)c2c1,.,.,.,.,9.7%,.
COc1ccc(S(N)(=O)=O)cc1C(=O)N(C)CC(=O)Nc1ccc(N2CCOCC2)cc1,66.2%,23.5%,1.2%,1.9,6.5%,14.1
CC(C)Cn1c(N)c(C(=O)COC(=O)/C=C/c2ccccc2)c(=O)n(C)c1=O,10.4µM*,?,2.8%,.,-13.0%,.
COc1ccccc1-c1cnc(C(O)c2ccc(SC)cc2)[nH]1 (stereo unspecified),.,.,.,.,-17.7%,.
CCCCn1c(Cc2ccccc2)nnc1SCC(=O)Nc1cc(C)on1,27.2%,-28.9%,-2.8%,-5.4,15.1%,-2.3
Cc1cc(NC(=O)c2c(C)noc2C)no1,0.0%,72.2%,0.3%,-4.4,4.5%,-1.3
CC(Sc1ccc(S(=O)(=O)N2CCN(C)CC2)cn1)C(=O)NC1(C#N)CCCCC1 (stereo unspecified),-4.5%,?,0.4%,.,15.8%,.
CCOC(=O)c1c(NC(=O)CSc2nc3ccccc3o2)sc(C(C)=O)c1C,49.1%,32.8%,-5.2%,23.6,43.2%,11.0
CC(C)[C@H](NC(=O)NCc1ccco1)C(=O)O,2.8%,.,11.3%,-9.5,4.2%,-3.8
Cc1cc(C(=O)Nc2ccc3c(c2)OCO3)no1,24.1%,?,1.4%,10.5,-7.4%,7.8
CC(=O)Nc1ccccc1C(=O)C(=O)Nc1ccc(F)c(Cl)c1,?,3.4%,-6.2%,45.1,5.9%,19.5*
Cc1cc(C)cc(OCC(=O)Nc2ccc(CN3CCCCC3)cc2)c1,?,11.7µM*,1.5%,-10.4,-5.7%,16.1
CCOC(=O)CCSc1nc(N2CCOCC2)c2c(c1C#N)CC(C)(C)OC2,36.4%,4.65µM*,2.1%,10.1,-5.4%,1.0
SMILES,Pf growth 96h,Pf growth 48h,SARS PLpro yeast,Shiga inhibitor,AMA1 RON2 block,Cycloheximide cs
O=C(CN1C(=O)c2ccccc2S1(=O)=O)NCCSCc1ccccc1Cl,-17.5%,25.1%,1.8%,26.8,18.4%,12.7*
CC(=O)Oc1ccccc1/C=C/c1ccc2ccccc2[n+]1C,191.8%,?,-5.3%,107.4*,-1.8%,42.8*
COC(=O)N/N=C1\CCCc2ccccc21,10.1%,6.5%,7.1%,1.4,2.5%,-3.3
CC(C)(C)c1ccc(CC(=O)N2CCC2(C)C(=O)O)cc1 (stereo unspecified),.,.,.,.,9.2%,.
CC(C)[C@H](NC(=O)c1ccccc1Cl)C(=O)NC1CCCCCC1,-6.7%,?,1.0%,18.7,-3.4%,6.7
CCOC(=O)C1CCN(C(=O)c2c(C)oc3c2C(=O)c2ccccc2C3=O)CC1,0.294µM*,0.415µM*,9.3%,14.7,-1.8%,4.2
CCCC1CCC(=NNC(=O)OC(C)(C)C)CC1 (stereo unspecified),95.0%,26.0%,-8.7%,61.2,-7.4%,31.2*
COc1ccc(CCN(C)C(=O)CCc2nnc(-c3ccccc3)o2)cc1OC,-26.4%,0.0%,-1.0%,65.4*,0.0%,58.9*
CC1(C)CCC[C@@]2(C)CC=C(C(=O)O)[C@@H]3C[C@]312,3.4%,-12.3%,-2.4%,.,0.6%,.
O=c1c2ccccc2sc2ccccc12,.,.,.,.,25.9%,.
CC(=O)c1cccc(S(=O)(=O)N(Cc2cc3cc4c(cc3[nH]c2=O)OCCO4)CC2CCCO2)c1 (stereo unspecified),13.1µM*,-14.2%,-2.5%,-6.7,-17.4%,-2.3
CCN(CC)S(=O)(=O)c1ccc(C)c(NC(=O)CSc2nc3ccccc3[nH]2)c1,?,?,18.2%,-5.1,25.5%,-2.7
OC(CN1CCN(c2cccc(C(F)(F)F)c2)CC1)c1c[nH]c2ccccc12 (stereo unspecified),?,?,-0.5%,-6.0,-9.4%,1.1
O=C(CN1c2cccc3cccc(c23)S1(=O)=O)N1CCN(c2ccccc2)CC1,.,.,2.0%,.,20.2%[11.6 µM],.
CC(=O)N(O)CCCCCNC(=O)CCC(=O)N(O)CCCCCNC(=O)CCC(=O)N(O)CCCCCN,?,?,22.4%,-12.7,172.2%,-0.1
CC(=O)c1ccc(N2CCN(c3ccc(S(=O)(=O)NCCCN(C)C)cc3[N+](=O)[O-])CC2)cc1,13.1µM*,?,0.4%,20.2,-7.1%,-0.3
O=C(c1noc2c1CCCC2)N1CCN(C(c2ccccc2)c2ccccc2)CC1,23.3%,?,-4.4%,13.3,.,-2.7
COc1ccc(S(=O)(=O)N2CCC(C(=O)NC3CC3)CC2)cc1,14.8%,9.28µM*,2.8%,-8.6,-6.0%,8.2
CCOc1ccc(CCNC(=O)COC(=O)c2cc([N+](=O)[O-])ccc2N2CCOCC2)cc1OCC,9.28µM*,?,1.3%,-11.4,-3.3%,-1.8
Cc1ccc(C2=N/C(=C/N3CCOCC3)C(=O)O2)cc1,3.3%,94.4%,-3.6%,68.2*,-4.4%,49.6*
Cc1nc2ccccc2cc1OCc1ccccc1,76.0%,48.1%,-1.5%,21.8,10.6%,45.6*

# Bioassay records from PubChem.
